# Test results taken from PubChem BioAssay (EPA / NIEHS).
# Calls of active or inactive are those of the source. How the source made its calls: active means hit-call score of the fitted dose curve at least 0.9, where 1 is the maximum; inconclusive means response in the unintended direction; inactive means score below 0.9.
# Biological target: PGR (gene 5241) (UniProt P06401)
# Experiment: TOX21_PR_BLA_Followup_Antagonist_ratio: Tox21 HEK293 Progesterone Receptor (PR) Antagonism Beta-lactamase Follow-Up Assay, Ratio (AID 2283934)
# Protocol: TOX21_PR_BLA_Followup is a secondary assay for specificity for the TOX21_PR_BLA_Agonist assay. To differentiate true PR agonists from cytotoxic substances, this follow up assay is multiplexed with a cell viability assay. The compounds were also tested for auto fluorescence that may interfere with the biological target readout resulting in potential false positives and/or negatives. To identify the compounds that stimulate PR signaling, a PR-UAS-bla GripTite cell line i.e. PR-UAS-bla HEK293T (Invitrogen, Carlsbad, CA, USA) containing a beta-lactamase reporter gene under the control of an UAS response element was used to screen Tox21 10K compound library. The cytotoxicity of the Tox21 compound library against the PR-bla cell line was tested in parallel by measuring the cell viability using CellTiter-Glo assay in the same wells. TOX21_PR_BLA_Followup_Antagonist_ratio is an assay readout measuring reporter gene via receptor activity and designed using inducible reporter (beta lactamase induction) detected with GAL4 b-lactamase reporter gene. The signal is derived from the ratio of cleaved (ch2) to uncleaved (ch1) reporter gene substrate used as the measure of target activity.Data from the assay component TOX21_PR_BLA_Followup_Antagonist_ratio was analyzed into 1 assay endpoint. This assay endpoint, TOX21_PR_BLA_Followup_Antagonist_ratio, was analyzed in the positive analysis fitting direction relative to DMSO as the negative control and baseline of activity. Using a type of inducible reporter, measures of receptor for gain-of-signal activity can be used to understand the reporter gene at the pathway-level as they relate to the gene NR3C3. Furthermore, this assay endpoint can be referred to as a primary readout, because this assay has produced multiple assay endpoints where this ratio serves a reporter gene function to understand target activity. To generalize the intended target to other relatable targets, this assay endpoint is annotated to the nuclear receptor intended target family, where the subfamily is steroidal.
# Assay Protocol: PR-UAS-bla HEK293T cells were dispensed at 3,000 cells/4 uL of assay medium containing 2% charcoal stripped FBS per well into black wall/clear-bottom 1536-well plates using a Multidrop Combi (ThermoFisher Scientific, Waltham, MA) dispenser. After the assay plates were incubated at a 37C and 5% CO2 for 6 hr, 23 nL of compounds dissolved in DMSO, positive controls or DMSO only was transferred to the assay plate by a Pintool station (Kalypsys, San Diego, CA), followed by addition of 1 uL (1nM as final concentration) of Promegestone (R5020) in assay medium using a BioRAPTR FRD (Flying Reagent Dispenser, Aurora Discovery, San Diego, CA). The plates were incubated at 37C and 5% CO2 for 16 hr. Then 1 uL of LiveBLAzer B/G FRET substrate was added using a FRD. After the plates were incubated at room temperature for 2 hours, fluorescence intensity was measured by an Envision plate reader (PerkinElmer, Shelton, CT).
# Sequence of PGR (gene 5241) (P06401 whole entry, looked up): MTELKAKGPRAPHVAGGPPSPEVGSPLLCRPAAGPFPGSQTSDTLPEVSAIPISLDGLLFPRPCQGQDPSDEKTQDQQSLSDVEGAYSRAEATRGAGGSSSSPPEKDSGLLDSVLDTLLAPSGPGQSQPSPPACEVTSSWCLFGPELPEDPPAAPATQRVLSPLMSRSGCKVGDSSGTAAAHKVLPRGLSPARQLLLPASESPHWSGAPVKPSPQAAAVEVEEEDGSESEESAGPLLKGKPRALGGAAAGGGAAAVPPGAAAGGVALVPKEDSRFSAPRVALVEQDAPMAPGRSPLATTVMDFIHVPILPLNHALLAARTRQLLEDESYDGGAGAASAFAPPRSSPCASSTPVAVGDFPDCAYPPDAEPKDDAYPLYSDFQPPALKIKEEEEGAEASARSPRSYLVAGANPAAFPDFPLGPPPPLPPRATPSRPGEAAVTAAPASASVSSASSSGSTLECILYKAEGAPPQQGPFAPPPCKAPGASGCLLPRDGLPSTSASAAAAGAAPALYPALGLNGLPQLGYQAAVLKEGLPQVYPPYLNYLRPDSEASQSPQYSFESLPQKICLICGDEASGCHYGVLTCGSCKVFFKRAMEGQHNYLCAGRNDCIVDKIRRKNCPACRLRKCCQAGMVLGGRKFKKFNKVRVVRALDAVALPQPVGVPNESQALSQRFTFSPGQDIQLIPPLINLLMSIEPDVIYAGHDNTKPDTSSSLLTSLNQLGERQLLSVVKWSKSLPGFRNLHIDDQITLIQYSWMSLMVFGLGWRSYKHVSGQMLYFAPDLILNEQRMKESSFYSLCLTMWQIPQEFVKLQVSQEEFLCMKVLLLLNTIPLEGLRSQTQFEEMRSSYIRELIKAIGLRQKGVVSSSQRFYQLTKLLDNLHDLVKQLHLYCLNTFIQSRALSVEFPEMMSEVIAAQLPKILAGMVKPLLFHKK
SMILES,AC50,outcome
COc1ccc(C(Cl)=C(c2ccc(OC)cc2)c2ccc(OC)cc2)cc1,8.27 µM (active),–
Cc1ccc(C(C)c2ccc(C)c(C)c2)cc1C,–,inactive
C[C@]12C=CC(=O)C=C1CC[C@@H]1[C@@H]2[C@@H](O)C[C@@]2(C)[C@H]1CC[C@]2(O)C(=O)CO,–,inactive
CC(=O)[C@H]1[C@H](C#N)C[C@H]2[C@@H]3CC=C4C[C@@H](O)CC[C@]4(C)[C@H]3CC[C@@]21C,19.2 µM (active),–
C#CC1(O)CC[C@H]2[C@@H]3CCC4=CCCC[C@@H]4[C@H]3CC[C@@]21C (stereo not given in full),–,inactive
C[C@]12CCC(=O)C=C1CC[C@@H]1[C@@H]2C(=O)C[C@@]2(C)[C@H]1CC[C@]2(O)C(=O)CO,–,inactive
CC(C)(c1cc(Br)c(OCCO)c(Br)c1)c1cc(Br)c(OCCO)c(Br)c1,13.4 µM (active),–
Nc1ccc(-c2ccc(F)cc2)cc1,24.6 µM (active),–
CCC(=O)Oc1ccc(/C(CC)=C(\CC)c2ccc(OC(=O)CC)cc2)cc1,9.26 µM (active),–
CCOC(=O)c1ccccc1C(=C1C=C(Br)C(=O)C(Br)=C1)c1cc(Br)c(O)c(Br)c1,24.5 µM (active),–
